Source: PubChem BioAssay (EPA / NIEHS)
Several values for one entry are separate records, joined by “and”; a condition that tells them apart may be missing. Equal values may be shown once. Some structures have more than one record in an assay (separate samples or runs), and their calls can disagree. Activity calls are given as the source filed them. The calls were made as follows: active = hit-call score of the fitted dose curve at least 0.9, where 1 is the maximum; inactive = score below 0.9.

The molecules below were run on CD69, CD69 (gene 969) (assay: BSK_SAg_CD69: BioMAP Diversity Plus: SAg Assay for CD69 Biomarker Activity (AID 2283089)). Details: primary human HUVEC with PBMC; actives raise or lower the signal.
Procedure: BSK_SAg is a cell-based, multiplexed-readout assay that uses umbilical vein endothelium and peripheral blood mononuclear cells, a human vascular primary cell co-culture, with measurements taken at 24 hours after chemical dosing in a 96-well plate.BSK_SAg_CD69 is one of 10 assay component(s) measured or calculated from the BSK_SAg assay. It is designed to make measurements of enzyme-linked immunosorbent assay, a form of binding reporter, as detected with fluorescence intensity signals by Enzyme-linked immunosorbent assay technology.Data from the assay component BSK_SAg_CD69 was analyzed into 1 assay endpoint. This assay endpoint, BSK_SAg_CD69, was analyzed with bidirectional fitting relative to DMSO as the negative control and baseline of activity. Using a type of binding reporter, gain or loss-of-signal activity can be used to understand changes in the signaling as they relate to the gene CD69. Furthermore, this assay endpoint can be referred to as a primary readout, because this assay has produced multiple assay endpoints where this one serves a signaling function. To generalize the intended target to other relatable targets, this assay endpoint is annotated to the cytokine intended target family, where the subfamily is inflammatory factor.
The levels of cell surface (or secreted, indicated by the prefix "s") biomarker endpoints were measured by ELISA. Overt cytotoxicity to cells in confluent adherent cultures (all systems other than the BT system) was assessed by measuring total protein levels using sulforhodamine B (SRB) staining in parallel cultures at the time of biomarker measurements, indicated as SRB endpoints. For proliferation assays for adherent cell types, individual cell types are cultured at sub-confluence and relative cell numbers quantified by SRB staining at time points optimized for each system (48 h: 3C and CASM3C systems; 72 h: BT and HDF3CGF systems; 96 h: SAg system). SRB was performed by staining cells with 0.1% SRB after fixation with 10% TCA and reading wells at 560 nm.Viability and proliferation of PBMC (T cells) was quantified by Alamar Blue reduction for the SAg and BT systems. For PBMC viability (referred to as PBMC Cytotoxicity within the assay endpoint names), cells were plated (75,000/well in a 96-well plate) and then chemical samples added for 1 h before addition of activators, SEB and TSST-1 (20 ng/mL final concentration each). Cells were incubated for 90 h. Then, Alamar Blue (20 uL/well) (Invitrogen, Cat DAL1100) was added for 6 h, and the plates were read with a fluorescence microplate reader at 546/580 nm (excitation/emission). For PBMC proliferation, cells were plated and activated as above but incubated for only 16 h prior to addition of Alamar Blue. Plates were read after 6 h.

Row | SMILES | outcome | AC50
1 | O=S(=O)(O)C(F)(F)C(F)(F)C(F)(F)C(F)(F)C(F)(F)C(F)(F)C(F)(F)F | inactive | 
2 | FC(F)(Br)C(F)(F)C(F)(F)C(F)(F)C(F)(F)C(F)(F)Br | inactive | 
3 | CCO[Si](CCC(F)(F)C(F)(F)C(F)(F)C(F)(F)C(F)(F)C(F)(F)F)(OCC)OCC | inactive | 
4 | OCCCC(F)(F)C(F)(F)C(F)(F)C(F)(F)C(F)(F)C(F)(F)C(F)(F)F |  | 42.4 µM (active) and 41.7 µM (active)
5 | O=S(=O)(OCC(F)F)C(F)(F)F | inactive | 
6 | O=C(O)C(F)(F)C(F)(F)C(F)(F)C(F)(F)C(F)(F)C(F)(F)C(F)(F)C(F)(F)C(F)(F)C(F)(F)C(F)(F)C(F)(F)C(F)(F)F | inactive | 
7 | FC(F)(F)C(F)(F)C(F)(F)C(F)(F)CCI | inactive | 
8 | O=S(=O)(OCCOC(F)(F)F)C(F)(F)F | inactive | 
9 | CCCCCCCCC(F)(F)C(F)(F)C(F)(F)C(F)(F)C(F)(F)C(F)(F)F | inactive | 
10 | CCc1c(Br)c(Br)c(Br)c(Br)c1Br | inactive | 
11 | N=C(N)C(F)(F)C(F)(F)C(F)(F)C(F)(F)C(F)(F)C(F)(F)C(F)(F)F | inactive | 51 µM (active)
12 | CCCCOCCOCCOC(=O)CCCCC(=O)OCCOCCOCCCC | inactive | 
13 | O=C(O)C(F)(F)C(F)(F)OC(F)(F)F | inactive | 
14 | CO[Si](OC)(c1ccccc1)c1ccccc1 | inactive | 
15 | FC1CC(F)(F)C(F)(F)C1(F)F (stereo not given) | inactive | 
16 | OCC(F)(F)C(F)(F)C(F)(F)F | inactive | 
17 | OCC(F)(F)C(F)(F)C(F)(F)C(F)(F)C(F)(F)C(F)(F)F | inactive | 
18 | FC(F)(F)C(F)(F)CNCC(F)(F)C(F)(F)F | inactive | 
19 | CC(CCl)OP(=O)(OC(C)CCl)OC(C)CCl (stereo not given) | inactive | 

Row | SMILES | outcome | AC50
20 | FC(F)(F)C(F)(F)C(F)(F)C(F)(F)C(F)(F)C(F)(F)C(F)(F)I | inactive | 
21 | FC(F)(I)C(F)(F)C(F)(F)C(F)(F)I | inactive | 46.7 µM (active)
22 | O=C(O)C(F)(F)C(F)(F)C(F)(F)C(F)(F)C(F)(F)C(F)(F)C(F)(F)C(F)(F)C(F)(F)C(F)(F)C(F)(F)C(F)(F)F | inactive | 
23 | OCCCC(F)(F)C(F)(F)C(F)(F)F | inactive | 
24 | CCCCCCCOC(=O)c1ccccc1C(=O)OCCCCCCC | inactive | 
25 | O=P(O)(O)OCCC(F)(F)C(F)(F)C(F)(F)C(F)(F)C(F)(F)C(F)(F)F | inactive | 
26 | O=C(O)C(F)(F)C(F)(F)C(F)F | inactive | 
27 | O=C(Cl)C(F)(F)C(F)(F)C(F)(F)C(F)(F)C(F)(F)C(F)(F)C(F)(F)C(F)(F)F |  | 24.5 µM (active) and 30 µM (active) and 43.1 µM (active)
28 | NC(=O)C(F)(F)C(F)(F)C(F)(F)C(F)(F)F | inactive | 
29 | O=C(O)C(F)(OC(F)(F)C(F)(OC(F)(F)C(F)(F)C(F)(F)F)C(F)(F)F)C(F)(F)F (stereo not given) | inactive | 
30 | O=C(O)C=C(C(F)(F)F)C(F)(F)F |  | 22.8 µM (active) and 30 µM (active)
31 | FC(F)(F)C(F)(F)C(F)(F)C(F)(F)C(F)(F)C(F)(F)C(F)(F)Br | inactive | 
32 | CCN(CC)c1ccc2c(C)cc(=O)oc2c1 | inactive | 
33 | O=C(O)C(F)(OC(F)(F)C(F)(OC(F)(F)C(F)(OC(F)(F)C(F)(F)C(F)(F)F)C(F)(F)F)C(F)(F)F)C(F)(F)F (stereo not given) | inactive | 
34 | COC(=O)CCC(F)(F)C(F)(F)C(F)(F)C(F)(F)F | inactive | 
35 | FC(F)(F)C(F)(F)C(F)(F)C(F)(F)C(F)(F)C(F)(F)CCS | inactive | 
36 | FC(F)(F)C(F)(F)C(F)(F)CI | inactive | 
37 | C=CC(=O)OCC(F)(F)C(F)(F)C(F)(F)C(F)(F)C(F)(F)C(F)(F)C(F)(F)F | inactive | 
38 | C#C[C@]1(O)CC[C@H]2[C@@H]3CCc4cc(OC)ccc4[C@H]3CC[C@@]21C |  | 15.2 µM (active)
